Hits are enriched below; roughly 2.6% of the tested compounds scored in any of these assays.
MLLE-PAM2 inh – blocks PAM2 peptide binding to the PABP1 MLLE domain; P11940; GST-MLLE / FITC-PAM2 fluorescence polarization; inhibition, % at 20 µM; actives 0.36% (n = 360,000); AID 588489; in the data active = inhibition above about 35%, passing the limit was not always enough;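 also: plate controls were DMSO wells with GST-MLLE for no effect and wells lacking GST-MLLE protein for full effect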
PHOSPHO1 block – blocks human PHOSPHO1 phosphatase activity | recombinant PHOSPHO1, absorbance phosphatase assay | Q8TCT1 | inhibition, % at 13.3 µM | actives 1.1% (n = 290,000) | AID 1565; in the data active = inhibition above about 60%
Target sequence (Q8TCT1 whole entry, looked up): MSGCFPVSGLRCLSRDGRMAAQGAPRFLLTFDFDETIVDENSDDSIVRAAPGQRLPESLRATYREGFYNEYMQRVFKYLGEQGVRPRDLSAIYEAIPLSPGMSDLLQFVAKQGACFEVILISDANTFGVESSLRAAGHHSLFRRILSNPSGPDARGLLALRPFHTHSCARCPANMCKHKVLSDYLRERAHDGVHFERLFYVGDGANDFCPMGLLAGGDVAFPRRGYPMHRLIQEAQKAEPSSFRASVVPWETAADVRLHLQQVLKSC
eIF4H inh – inhibitors of RNA binding by human eIF4H; Q15056; actives 0.94% (n = 290,000); eIF4H fluorescence polarization binding assay; inhibition, % at 35 µM;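 also: calls also rest on retests at 20 µM and on dose response follow-up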
AI-2 QS mod – Vibrio harveyi AI-2 quorum sensing modulation | AID 2094 | Vibrio harveyi JMH597 AI-2 luminescence/OD600 ratio, 9 h; hits give low values; strain lacks LuxN and CqsS sensors; 0 = neutral-control median | activity change, % at 7.5 µM | actives 0.4% (n = 300,000); in the data active = activity change below about -75%, passing the limit was not always enough;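 also: luminescence divided by OD600 gain over 9 h not by final OD600 alone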
PABP FP inh – blocks human PABP binding to poly(A) RNA | P11940 | fluorescence polarization | calls only at 35 µM | actives 1% (n = 290,000) | AID 2014;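 also: calls also rest on retests at 20 µM and on dose response follow-up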
ABCB6 inh MLPCN – inhibitors of human ABC transporter ABCB6 | actives 0.19% (n = 360,000) | Q9NP58 | K562-ABCB6 porphyrin accumulation, flow cytometry, 1 h; hits give low values | fluorescence ratio to DMSO, % at 10 µM;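 active = fluorescence ratio to DMSO below 75%, the collection mean minus 3 SD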;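 also: signal is porphyrin accumulated inside mitochondria; 100% equals median channel fluorescence of DMSO control wells; lower ratio means ABCB6 inhibition with less porphyrin fluorescence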
ABCB6 inh CP1 – inhibitors of human ABC transporter ABCB6. 700 tested, under 10 active. shares compounds with ABCB6 inh MLPCN. ratio response (% of DMSO), % at 10 µM. K562-ABCB6 porphyrin accumulation, flow cytometry, 1 h; hits give low values;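 active = repeat-averaged ratio response below 75% of DMSO, the collection mean minus 3 SD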;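 also: median porphyrin fluorescence at 575 nm with 488 nm excitation from mitochondria; lower ratio means less porphyrin signal so ABCB6 inhibition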
The depositor's hits bear a star; i = inactive; · = no result given. Unless noted, no rule for the calls is given here.

SMILES	MLLE-PAM2 inh	PHOSPHO1 block	eIF4H inh	AI-2 QS mod	PABP FP inh	ABCB6 inh MLPCN	ABCB6 inh CP1
CCOC(=O)[C@]12CCC=C1N(Cc1ccc3c(c1)OCO3)C(=O)[C@H](CC(=O)N1CCSCC1)C2	·	·	·	·	·	93	·
c1ccc2nc(SCc3cn4ccccc4n3)cnc2c1	28	52	13	-69	i	91	·
CCOCCc1nnc(NC(=O)Cc2ccccc2)s1	-7	2	0	16	i	92	·
O=C1NC2(CCCCC2)C(=O)N1c1cccc(Cl)c1	5	1	4	18	i	73*	100
CC(C)N(c1ccccc1)c1ccc(NC(=O)[C@@H]2O[C@H](CO)[C@@H](O)[C@H]2O)cc1	-3	·	·	·	·	92	·
CCCNC(=O)COC(=O)c1ccccc1C(=O)c1ccc(Cl)c([N+](=O)[O-])c1	-3	36	-1	-8	i	57*	93
CC1=CC(C)(C)N2C(=O)C3(C(C#N)=C(N)Oc4cc(C)oc(=O)c43)c3cc(C)cc1c32 (centres undefined)	0	·	·	8	·	67*	96
CCCCN(C(=O)c1cc(-c2ccncc2)nc2ccccc12)c1c(N)n(CC(C)C)c(=O)[nH]c1=O	-51	·	·	·	·	51*	100
O=C(NC(=S)Nc1cccc(Cl)c1N1CCCCC1)c1ccco1	34	15	1	12	i	99	·
COc1ccc2c(c1OC)C(=O)N(c1ccc3c(c1)CCC3)C2=O	-1	29	-5	-2	i	63*	98
Cc1ccccc1OCC(=O)OCC(=O)c1ccc(OC(=O)c2ccccc2)cc1	0	27	-5	10	i	44*	104
CCn1c(C)c(C(C)=O)c(N2CCN(C(c3ccccc3)c3ccccc3)CC2)nc1=S	-22	47	20	12	i	92	·
O=C(COC(=O)c1ncc(Cl)c(Cl)c1Cl)c1ccc(Cl)s1	5	15	2	11	i	72*	98
O=C1Nc2ccccc2N=C(c2ccccc2)C1N(C(=O)c1ccnc2ccccc12)c1ccccc1 (centres undefined)	-18	·	·	·	·	91	·
O=C(CCl)Nc1ccc(S(=O)(=O)Nc2nccs2)cc1	6	23	8	-26	i	88	·
NC(c1ccccc1)c1csc(Nc2ccc(C(F)(F)F)cn2)n1 (centres undefined)	6	·	·	·	·	71*	101
COc1ccc(N2C(=O)CSC2c2cccc(F)c2)cc1 (centres undefined)	-3	5	12	22	i	74*	97
O=C(Cn1nnc(-c2ccccc2)n1)NNC(=O)c1ccccc1	-3	16	3	3	i	104	·
COc1ccc(OC)c(Nc2nc(-c3sc(C)nc3C)cs2)c1	13	25	-8	7	i	93	·
O=C(CN1CCN(Cc2ccccc2)CC1)Nc1cccc(Cl)c1Cl	-8	·	·	·	·	76	·
Cc1cc(NC(=O)c2cccc(S(=O)(=O)N3CCCCCC3)c2)no1	-7	9	-1	20	i	70*	99
Clc1ccc(CNc2nc(N3CCOCC3)nc(N3CCOCC3)n2)cc1	-16	16	-14	21	i	11*	97
O=C(/C=C/c1ccccc1Cl)NNC(=O)c1cccs1	-1	-18	-10	8	i	83	·
O=c1cc(CN2CCN(c3ccc(Cl)c(Cl)c3)CC2)c2ccccc2o1	-29	·	·	·	·	99	·
CC(C(=O)NC(=O)NC1CCCCC1)N1CCN(C(c2ccccc2)c2ccccc2)CC1 (centres undefined)	-16	-7	-6	24	i	73*	100
SMILES	MLLE-PAM2 inh	PHOSPHO1 block	eIF4H inh	AI-2 QS mod	PABP FP inh	ABCB6 inh MLPCN	ABCB6 inh CP1
Cc1ccc2c(NCc3ccco3)nc(NC(C)C)nc2c1	·	·	·	·	·	101	·
CC(C)(C)c1cc(NC(=O)COC(=O)c2ccc3c(=O)n4c(nc3c2)CCC4)n(-c2ccccc2)n1	8	-25	-11	2	i	69*	101
O=C(COC(=O)C1CCC1)Nc1ccc(Oc2ccccc2)cc1	-27	-2	-7	-7	i	90	·
O=c1nc2n(c3ccccc13)Cc1ccccc1-2	·	6	4	·	i	·	·
O=C(Nc1cc([N+](=O)[O-])ccc1N1CCCC1)c1cccs1	-21	14	-3	11	i	102	·
CC(=O)NC(Cc1c[nH]c2ccccc12)C(=O)N1CCc2ccccc2C1 (centres undefined)	6	7	-4	5	i	69*	98
CCOC(=O)c1c(C)[nH]c(C)c1S(=O)(=O)NCC1CCN(Cc2cccc(Cl)c2)CC1	4	33	9	2	i	91	·
CCn1nc(C(=O)O)c(=O)c2cc3c(cc21)OCO3	8	23	-6	15	i	71*	99
O=C(NCc1ccc2c(c1)OCO2)c1ccc(Cl)c(S(=O)(=O)N2CCOCC2)c1	4	5	0	15	i	53*	101
O=C1c2cccc3cccc(c23)C(=O)N1c1nccs1	2	-10	-2	8	i	101	·
CC(C)c1ccc(OCC(=O)Nc2ccc(OC(F)(F)F)cc2)cc1	0	-62	-5	36	i	63*	99
Oc1c(Br)cc(Br)c2cccnc12	5	·	·	·	·	100	·
N#CC(=C=[N-])c1nc2ccccc2nc1-[n+]1ccccc1	6	1	3	39	i	95	·
O=C(NCc1ccccc1)c1cc(C2COCCN2C(=O)c2ccc(Cl)cc2)on1 (centres undefined)	2	·	·	·	·	89	·
O=c1c2c(-c3cccs3)csc2ncn1-c1ccccc1	3	-4	4	-7	i	47*	97
Cc1cn([C@H]2C[C@H](O)[C@@H](/C=C/C(=O)N3CCN(Cc4ccc(F)cc4)CC3)O2)c(=O)[nH]c1=O	-6	·	·	·	·	99	·

Screening results (PubChem BioAssay)
